Pf growth 48h: inhibits P. falciparum growth in the first generation, 48 h. P. falciparum luciferase growth in erythrocytes, 48 h. Potency, µM (series often up to 28.7 µM), for inactives: at the top dose activity change, negative = inhibition, most hits filed as inhibitors. actives 5.9% (n = 310,000)
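Compounds are pin-transferred into medium, infected erythrocytes (2% hematocrit, 0.1% parasitemia final) are added, and plates sit one parasite generation at 37 C in 5% CO2. Detection reagent is then added and luminescence measured.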
AmpC inh no detg: blocks E. coli AmpC beta-lactamase in detergent-free assay. P00811. AmpC nitrocefin hydrolysis, absorbance 480 nm, 0.0001% Triton. Potency, µM (top dose mostly 57.1 µM), inactives show at the top dose activity change, negative = inhibition, hits mostly inhibitors. actives 0.52% (n = 330,000);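 also: plate controls were no compound for no effect and no enzyme for full effect; nearly all actives have a fitted effect of over 20% in size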
Target sequence (P00811 whole entry, looked up): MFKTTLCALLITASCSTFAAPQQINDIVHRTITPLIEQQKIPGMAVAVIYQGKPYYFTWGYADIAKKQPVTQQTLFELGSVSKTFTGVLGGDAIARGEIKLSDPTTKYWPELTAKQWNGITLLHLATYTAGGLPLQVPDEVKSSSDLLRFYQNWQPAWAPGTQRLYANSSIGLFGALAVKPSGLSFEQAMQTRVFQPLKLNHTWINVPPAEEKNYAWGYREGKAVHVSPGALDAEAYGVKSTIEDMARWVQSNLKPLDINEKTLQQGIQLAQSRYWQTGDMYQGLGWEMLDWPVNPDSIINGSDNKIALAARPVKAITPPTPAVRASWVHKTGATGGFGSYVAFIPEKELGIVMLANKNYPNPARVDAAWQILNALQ
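AmpC (5.3 nM in the dispensed reagent) in 20 mM phosphate pH 7.0 with 0.01% (detergent screen) or 0.0001% Triton X-100 was preincubated with compounds for 15 min at room temperature. Nitrocefin was then added from an 800 uM solution, and hydrolysis was followed at 480 nm.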
AMA1 RON2 block: inhibitors of Plasmodium falciparum AMA1-RON2 interaction. AlphaScreen AMA1-biotinylated RON2 peptide binding. Potency, µM (series often up to 58.2 µM), for inactives: at the top dose activity change, negative = inhibition, most hits filed as inhibitors. actives 0.2% (n = 360,000);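 also: 0% = vehicle wells and -100% = peptide control; nearly all actives have a fitted effect of over 45% in size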
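AMA1 (3D7) with his tag at 25 nM final met compounds first, then biotinylated RON2 peptide at 25 nM; detection used donor plus acceptor beads, 10 µg/mL apiece, read by AlphaScreen after 30 min at room temperature.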
Pf growth 96h: P. falciparum growth inhibition at 96 hour, primary screen for plastid delayed-death inhibitors. P. falciparum luciferase reporter growth, 96 h. Potency, µM (titrated, usually from 28.7 µM), without a hit: top-dose activity change, negative = inhibition, usual class: inhibitors. actives 6.9% (n = 320,000)
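Two parasite generations (96 h, 37 C, 5% CO2) of compound exposure in infected erythrocytes (0.05% parasitemia, 2% hematocrit). Luciferase-reporter P. falciparum; decreased luminescence indicates inhibited growth, aimed at apicoplast-acting delayed death.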
HCV inhibitor: HCV inhibition; AID 651820; actives 3.4% (n = 340,000); Huh7.5.1 HCVcc-Cre infection, luciferase reporter, 44 h; Potency, µM (doses to about 41.8 µM), without a hit: at the top dose activity change, negative = inhibition, most hits filed as inhibitors
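Seed cells (1,000/well) for 4 h; treat with compound and infect with HCVcc-Cre, moi about 0.5. Incubate 44 h, then detect luciferase activity.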
AmpC inh detg: AmpC beta-lactamase inhibition with detergent present. Potency, µM (titrated, usually from 114 µM), for the others: at the top dose activity change, negative = inhibition, usual class: inhibitors. actives 0.041% (n = 370,000). AmpC hydrolysis of nitrocefin, absorbance 480 nm, 0.01% Triton. P00811;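 also: 0% = no-compound wells and -100% = no-enzyme wells; nearly all actives have a fitted effect of over 25% in size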
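20 mM phosphate pH 7.0 + 0.01% (detergent screen) or 0.0001% Triton X-100; 5.3 nM AmpC reagent; cpd preinc 15 min RT; nitrocefin (800 uM stock) to start; A480 q20 s × 4 min; Activity was normalised to no-enzyme and no-compound control wells.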
* hit, by the source's call; [ ] = dose if it differs, or a comment. Shown are actives, neighbours in structure and some others; about 11% of the full set was active somewhere. Calls follow the shape of the dose curve; as a rule, active = well fitted curve in the direction sought with a large enough effect; inconclusive = small, poorly fitted or top-dose-only effect, or another doubt; inactive = no such curve, though single readings can be large; an effect the other way counts as inactive or inconclusive. Unless noted, % is scaled to controls: 0 for no effect and ±100 for the full control effect; potency is read from the fitted curve at half-maximal effect.

For CCc1ccccc1NC(=O)c1ccc(S(=O)(=O)N2CCCC2)cc1 the results were Pf growth 48h 9.2%, AmpC inh no detg -22.4%, AMA1 RON2 block -3.8%, Pf growth 96h -11.6%, HCV inhibitor -13.7% and AmpC inh detg 5.2%.
Screening O=C(O)COc1ccc(Br)cc1/C=N/O returned Pf growth 48h inconclusive, AmpC inh no detg -6.1%, AMA1 RON2 block 5.4%, Pf growth 96h 2.3%, HCV inhibitor 16.9% and AmpC inh detg inconclusive.
For CCc1cccc2c(-c3ccccc3)nc(SCC(=O)Nc3ccccc3)nc12 the results were AmpC inh detg 29.0%.
For COC(=O)c1sccc1NC(=O)c1ccccc1Br the results were AMA1 RON2 block 35.6% and HCV inhibitor inconclusive.
Cc1cccc(/C=C2/Sc3ccc(C(=O)NCCN4CCCC4)cc3NC2=O)c1 was read as Pf growth 48h inconclusive, AmpC inh no detg 111.7%, AMA1 RON2 block -11.4%, Pf growth 96h 1.6%, HCV inhibitor inconclusive and AmpC inh detg -11.0%.
Screening O=C(N/N=C/c1c[nH]c2ccccc12)c1ccncc1 returned Pf growth 48h 11.8%, AmpC inh no detg -9.4%, AMA1 RON2 block 51.3%, Pf growth 96h 11.7µM*, HCV inhibitor -6.4% and AmpC inh detg -5.4%.
`CC(=O)Nc1cccc(NC(=O)c2cc3c(=O)n4cccc(C)c4nc3n2C)c1` gave AmpC inh detg -5.6%.
CC(C)(C)c1ccc(-n2ncc3c2CCCC3NC(=O)CCN2CCCO2)cc1 (centres undefined) was read as Pf growth 48h -24.5%, AmpC inh no detg 196.1%, AMA1 RON2 block 8.3%, Pf growth 96h 15.6%, HCV inhibitor 12.6µM* and AmpC inh detg -4.2%.
Screening CCCCn1c(CNC(=O)C23CC4CC(CC(C4)C2)C3)nnc1SC(C)CC (centres undefined) returned Pf growth 48h 10.4µM*, AmpC inh no detg 187.0%, AMA1 RON2 block -5.2%[2.32 µM], Pf growth 96h inconclusive, HCV inhibitor 2.6% and AmpC inh detg 3.7%.
Screening Cc1ccc(-c2nnn(CC(=O)N(CC(=O)NCc3ccccc3)c3cccc(C)c3C)n2)o1 returned Pf growth 48h 14.7µM*, AmpC inh no detg inconclusive, AMA1 RON2 block -15.0%, Pf growth 96h inconclusive, HCV inhibitor inconclusive and AmpC inh detg -6.6%.
For O=S(=O)(c1ccccc1)N1C2CCC1CC(O)(c1cccnc1)C2 (centres undefined) the results were Pf growth 48h 3.9%, AmpC inh no detg -28.1%, AMA1 RON2 block -13.5%, Pf growth 96h 2.33µM*, HCV inhibitor 2.7% and AmpC inh detg 0.7%.
`CCc1ccc(N2C(=O)N(CC(=O)C(C)(C)C)c3ccccc3S2(=O)=O)cc1` gave AmpC inh detg 1.1%.
`O=C(CSC1=Nc2ccccc2C2=NC(Cc3ccccc3)C(=O)N12)Nc1cccc(Cl)c1` (centres undefined) gave AmpC inh detg 14.1%.
Screening Cc1ccccc1N=C1NC(=O)/C(=C/c2cccn2C)S1 returned Pf growth 48h inconclusive, AmpC inh no detg -15.6%, AMA1 RON2 block -25.5%, Pf growth 96h -16.7%, HCV inhibitor -14.7% and AmpC inh detg -2.5%.
O=[N+]([O-])c1cnn(-c2nc(-c3ccco3)cc(C(F)(F)F)n2)c1 was read as Pf growth 48h -8.1%, AmpC inh no detg -7.4%, AMA1 RON2 block -0.5%, Pf growth 96h 11.7µM*, HCV inhibitor -24.1% and AmpC inh detg -1.8%.
`CCCCCN(C(=O)CCC(=O)OCc1ccc(C(C)(C)C)cc1)c1c(N)n(CCCC)c(=O)[nH]c1=O` gave Pf growth 48h inconclusive, AmpC inh no detg 11.2%, AMA1 RON2 block -10.1%, Pf growth 96h 8.28µM*, HCV inhibitor inconclusive and AmpC inh detg -4.2%.
For CCOc1cc(C(=O)Nc2ccc(-c3nnc4n3CCCCC4)cc2)cc(OCC)c1OCC the results were AmpC inh detg 15.6%.
Nn1c(Nc2ccccc2)nc2sc3c(c2c1=O)CCC3 was read as Pf growth 48h 52.3%, AmpC inh no detg 2.2%, AMA1 RON2 block -3.6%, Pf growth 96h 30.8%, HCV inhibitor 12.6µM* and AmpC inh detg -7.4%.
For CCOc1ccc(C2=NNC(c3cccs3)=Nc3ccc(OC)cc32)cc1OCC the results were Pf growth 48h 11.7µM*, AmpC inh no detg 2.9%, AMA1 RON2 block 5.0%, Pf growth 96h -14.5%, HCV inhibitor inconclusive and AmpC inh detg inconclusive.
Screening CCc1ccc(NC(=O)c2ccc3c(O)c(S(=O)(=O)c4ccccc4)c(=O)[nH]c3c2)cc1 returned AmpC inh detg 19.9%.
Screening CN(C)c1ccc(CNCCC(Cc2ccccc2)c2ccco2)cc1 (centres undefined) returned Pf growth 48h inconclusive, AmpC inh no detg 4.9%, AMA1 RON2 block 15.8µM*, Pf growth 96h 9.28µM*, HCV inhibitor inconclusive and AmpC inh detg 0.4%.
Screening COc1ccc(-n2ncc3c2CC(C)(C)CC3NC(=O)CCN2CCCCC2=O)cc1 (centres undefined) returned Pf growth 48h -7.8%, AmpC inh no detg 178.0%, AMA1 RON2 block 9.4%, Pf growth 96h -12.8%, HCV inhibitor 23.0% and AmpC inh detg -10.7%.
COc1ccc(C(=O)N/N=C/C(Br)=C/c2ccccc2)cc1 was read as Pf growth 48h inconclusive, AmpC inh no detg -44.1%, AMA1 RON2 block -1.4%, Pf growth 96h -20.1%, HCV inhibitor inconclusive and AmpC inh detg inconclusive.
For CCCCOc1ccc(Cl)cc1CSc1n[nH]c(C)n1 the results were Pf growth 48h inconclusive, AmpC inh no detg -5.6%, AMA1 RON2 block 0.5%, Pf growth 96h inconclusive, HCV inhibitor -19.7% and AmpC inh detg inconclusive.
Screening CC1(C)Cc2c(sc3c2c(=O)n(Cc2ccccc2)c2nncn32)CO1 returned Pf growth 48h 0.2%, AmpC inh no detg -7.6%, AMA1 RON2 block 6.1%, Pf growth 96h -24.5%, HCV inhibitor 14.1% and AmpC inh detg -8.6%.
Cc1ccc(N(C(=O)Cc2cccs2)C(C(=O)NC2CCCCC2)c2ccccn2)cc1C (centres undefined) was read as Pf growth 48h 0.0%, AmpC inh no detg 63.1%, AMA1 RON2 block 13.8%, Pf growth 96h 4.15µM*, HCV inhibitor -15.1% and AmpC inh detg -11.0%.
For CC[n+]1ccccc1/C=C/c1ccc(N(C)C)cc1 the results were Pf growth 48h 2.94µM*, AmpC inh no detg -15.0%, AMA1 RON2 block 0.2%, Pf growth 96h -15.8%, HCV inhibitor 4.47µM* and AmpC inh detg -8.7%.
COC(=O)C(C)Sc1nnc2n(-c3cccc(C)c3)c(=O)c3c4c(sc3n12)CCCC4 (centres undefined) was read as Pf growth 48h 10.4µM*, AmpC inh no detg 3.8%, AMA1 RON2 block -5.1%, Pf growth 96h 11.7µM*, HCV inhibitor 7.4% and AmpC inh detg inconclusive.
Screening C/C=C(/C)C(=O)O[C@@H]1[C@H](OC(=O)C=C(C)C)c2c(ccc3ccc(=O)oc23)OC1(C)C returned Pf growth 48h inconclusive, AmpC inh no detg -5.2%, AMA1 RON2 block 2.0%, Pf growth 96h inconclusive, HCV inhibitor -0.4%[8.37 µM] and AmpC inh detg inconclusive.

Compound activity as filed in PubChem.
